In PubChem BioAssay (NCATS):
Several values for one entry are separate records, joined by “and”; a condition that tells them apart may be missing. Equal entries are not always repeated. Records with an inconclusive call do not appear. A structure can be active in one record and inactive in another. Activity calls are given as the source filed them. Unless noted, calls come from the whole dose curve; as a rule, active = well fitted curve in the direction sought with a large enough effect; inconclusive = small, poorly fitted or top-dose-only effect, or another doubt; inactive = no such curve, though single readings can be large; an effect the other way counts as inactive or inconclusive.

Assays:
[1] = system: Zika virus NS2B-NS3 protease; assay: Primary screen GU AMC qHTS for Zika virus inhibitors (AID 1347154);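 note: 0% = no-inhibitor control and -100% = no-enzyme control; nearly all actives have a fitted effect of over 70% in size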
Outline: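 Fluorogenic AMC-substrate cleavage by noncovalent NS2B-NS3 protease complex (25 nM, pH 8.0 Tris buffer with Tween 20) followed for 15 minutes at room temperature (~20% conversion). Percent inhibition from ex340/em450 signal change, fitted by 4-parameter Hill equation.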

[2] = Primary qHTS for small molecule stabilizers of the endoplasmic reticulum resident proteome: Secreted ER Calcium Modulated Protein (SERCaMP) assay (AID 1508630); note: % is set by controls: 0 for no effect and ±100 for the full control effect
Outline: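 The SH-SY5Y reporter protocol was run at 3 concentrations up to 38.3 uM (primary) or 11 concentrations (follow-up): 16 h compound, 100 nM thapsigargin for 4 h, then extracellular luciferase luminescence.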

[3] = AP1 Signaling Pathway (AID 357; active = well fitted curve in either direction with a large enough effect, not every such curve was filed as active;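 note: ME-180 reporter cells stimulated with EGF at its EC50 level; % is set by controls: 0 for no effect and ±100 for the full control effect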); conditions: ME-180 AP-1-bla reporter, EGF-induced, beta-lactamase ratio, 5 h
Outline: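 Cells are seeded overnight, exposed to compound titrations and an EC50 level of EGF for 5 hours at 37 °C, then loaded with CCF4 dye for 2.5 hours. Beta-lactamase activity under the AP-1 element is read as a blue/green ratio.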

[4] = molecular target: Cytochrome P450 1A2 (Homo sapiens) (UniProt P05177); assay: p450-cyp1a2 (AID 410; calls by dose curve; note: potency is the fitted concentration of half-maximal effect;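 for activity change, negative = inhibition: -100% = full effect of reference inhibitor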)
Outline: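 20nM CYP1A2, 100uM Luciferin-ME (=Km), 100mM KPO4; cpd 10 min RT; +NADPH regen, 60 min RT; stop/detect 20 min; luminescence. Normalized to furafylline 57 uM = full inhibition.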

[5] = NFAT Signaling Pathway (AID 444; active = well fitted curve in either direction with a large enough effect, not every such curve was filed as active;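 note: carbachol stimulus at about its EC50 of 1 µM final; % is set by controls: 0 for no effect and ±100 for the full control effect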); conditions: Jurkat NFAT-bla M1, carbachol, beta-lactamase ratio, 5 h; at 38 µM (top of the series)
Outline: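 Read-out: CCF4 FRET ratio (460 nm/530 nm) after 1 h RT dye loading, used for %activity and AC50 from titration series. Cells: Jurkat NFAT-β-lactamase/M1 line, treated with compound plus 1 uM carbachol for 5 h, 37 °C.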

[6] = molecular target: Glucocorticoid receptor (Homo sapiens) (UniProt P04150); assay: GR-GFP Redistribution (AID 450;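 active = compounds whose dose series gives a full or clear partial fitted curve of increased nuclear translocation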; note: potency is the fitted concentration of half-maximal effect); conditions: U2OS GR-GFP nuclear translocation, laser cytometry, 2 h
[7] = molecular target: Glucocorticoid receptor (Homo sapiens) (UniProt P04150); assay: GR-EFC Redistribution (AID 451; calls by dose curve; note: potency is the fitted concentration of half-maximal effect); conditions: CHO-K1 GR-EFC translocation, beta-gal luminescence, 2 h
Outline: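 Translocation of GR-ED fusion to nuclear EA restores b-gal, read by luminescence after 1 h room-temperature detection. Engineered CHO-K1 biosensor cells, 1,000/well, exposed 2 h at 37 C to titrations up to 46 uM final.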

[8] = molecular target: Mitogen-activated protein kinase 10 (Mus musculus) (UniProt Q61831); assay: JNK3 AlphaScreen Assay (AID 530; active = well fitted curve in either direction with a large enough effect, not every such curve was filed as active;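 note: kinase came from lysate of stimulated human HepG2 cells; signal reports phosphorylation of biotinylated GST-cJun 1-79 at Ser73 with 10 µM ATP; % is set by controls: 0 for no effect and ±100 for the full control effect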)
Outline: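 Kinase buffer: 20 mM Tris-HCl pH 7.6, 10 mM MgCl2, 1 mM DTT, 0.1 mM Na3VO4, 0.01% Tween-20; ATP 10 uM. Substrate biotin-GST-cJun(1-79), enzyme from activated HepG2 lysates. Detection by Ser73 phospho-antibody AlphaScreen.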

[9] = molecular target: 3',5'-cyclic-AMP phosphodiesterase 4B (Homo sapiens) (UniProt Q07343); assay: qHTS Assay for Inhibitors of PDE-IV (AID 607; active = well fitted activation curve with a large enough effect in the main read-out, with a control signal flat, not every such curve was filed as active; note: % of control where 0% means no effect)
Outline: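 The readout is membrane depolarisation from a cAMP-sensing CNG channel, detected with a potential dye at ex 535/em 590. Cells were HEK293-derived (endogenous PDE-IV) at 1000 cells/well, titrated up to 22.9 uM final.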

[10] = molecular target: Guanine nucleotide-binding protein G(i) subunit alpha-1 (Homo sapiens) (UniProt P63096); assay: qHTS Assay for Inhibitors of RGS12 GoLoco Motif Activity (Green Fluorophore) (AID 879);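 note: 0% = labeled peptide with Gαi1 and full inhibition = labeled peptide alone without protein; negative values mean loss of peptide binding seen as reduced polarization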
Outline: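 A drop in FITC polarization marked displacement of the FITC-tagged RGS12 GoLoco peptide (10 nM) from Gαi1 (50 nM). Compounds were incubated 10 min at room temperature in Tris pH 7.5 buffer containing 150 mM NaCl, 0.1 mM GDP and 0.05% NP40; unlabeled peptide titration served as control.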

[11] = molecular target: Cytochrome P450 2C9 (Homo sapiens) (UniProt P11712); assay: qHTS Assay for Inhibitors and Substrates of Cytochrome P450 2C9 (AID 883); note: % is set by controls: 0 for no effect and ±100 for the full control effect; nearly all actives have a fitted effect of over 60% in size
Outline: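 Turnover of Luciferin-H (100uM, KM) by 10nM human CYP2C9 was measured over 60 min at 37C with NADPH regeneration; inhibitors and some substrates reduce luminescence. Data normalized to sulphaphenazole 57uM.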

[12] = molecular target: Cytochrome P450 3A4 (Homo sapiens) (UniProt P08684); assay: qHTS Assay for Activators of Cytochrome P450 3A4 (AID 885); note: nearly all actives have a fitted effect of over 65% in size
Outline: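 Activators are scored by enhanced luminescence from CYP3A4 conversion of luciferin-PPXE (25uM, equal to KM) to luciferin, after 60 min at RT with an NADPH-regenerating system.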

[13] = molecular target: Cytochrome P450 2D6 (Homo sapiens) (UniProt P10635); assay: qHTS Assay for Inhibitors and Substrates of Cytochrome P450 2D6 (AID 891); note: nearly all actives have a fitted effect of over 60% in size; note: potency is the fitted concentration of half-maximal effect
Outline: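 Luminescent read-out of luciferin formed by 5 nM human CYP2D6 demethylating 30 uM Luciferin-ME EGE (Km level) over 60 min at room temperature after NADPH regeneration addition. Data normalized to full inhibition by 1.43 uM quinidine.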

[14] = molecular target: Cytochrome P450 2C19 (Homo sapiens) (UniProt P33261); assay: qHTS Assay for Inhibitors and Substrates of Cytochrome P450 2C19 (AID 899); note: nearly all actives have a fitted effect of over 60% in size; note: potency is the fitted concentration of half-maximal effect
Outline: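 Reactions contain 5nM enzyme, 10uM Luciferin-H EGE (KM) and 50mM KPO4; compound preincubates 10 min at 37C, NADPH regeneration starts turnover for 60 min. Luminescence after detection reagent gives activity.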

[15] = qHTS Assay for Identification of Small Molecule Agonists for Thrombopoietin (TPO) Signaling Pathway (AID 917); note: % is set by controls: 0 for no effect and ±100 for the full control effect
Outline: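 Ba/F3 (mouse) + hTPO receptor + GpIIb-promoter luciferase; IL-3 withdrawn overnight; compound + 26 pM TPO (EC50), 24 hrs, 37 C, 5% CO2; Steadylite luminescence, 10 min RT.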

[16] = molecular target: Muscarinic acetylcholine receptor M1 (Rattus norvegicus) (UniProt P08482); assay: qHTS Assay for Antagonists of Acetylcholine Muscarinic M1 Receptor: Kinetic Measurement of Intracellular Calcium Response (AID 943);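 note: Fluo-4 calcium signal as peak divided by basal fluorescence over 4 min; nearly all actives have a fitted effect of over 75% in size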
Outline: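 Read-out: peak over basal Fluo-4 fluorescence, kinetic at 1 Hz for 4 min after EC80 carbachol (100 nM final). Rat M1-CHO cells, dye loaded 1 h at 37C, compound added 10 min before agonist.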

[17] = molecular target: Muscarinic acetylcholine receptor M1 (Rattus norvegicus) (UniProt P08482); assay: qHTS Assay for Antagonists of Acetylcholine Muscarinic M1 Receptor: Measurement of IP-One Response (AID 944); note: nearly all actives have a fitted effect of over 75% in size
Outline: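 Read-out: HTRF competition between d2-IP1 and Eu-cryptate anti-IP1 antibody, emission 620 and 665 nm. Stimulus was carbachol, EC80 (200 nM), for 30 min in M1-CHO cells (rat receptor), after 10 min compound pre-treatment.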

[18] = molecular target: Pyruvate kinase (Leishmania mexicana) (UniProt Q27686); assay: qHTS Validation Assay for Inhibitors of Leishmania Mexicana Pyruvate Kinase (AID 945);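 note: 0% = DMSO only neutral control wells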
Outline: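 Eight-point qHTS titrations in triplicate, data normalized to DMSO neutral control. Reaction: 0.2 nM LmPYK E451W mutant, 0.5 mM PEP, 0.1 mM ADP, 7 mM MgCl2, pH 7.2, one hour at room temperature; luminescent ATP detection.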

[19] = molecular target: Pyruvate kinase PKM (Homo sapiens) (UniProt P14618); assay: qHTS Assay for Activators of Human Muscle Pyruvate Kinase (AID 954; active = well fitted curve in the direction sought with a large enough effect, not every such curve was filed as active;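 note: 0% = uninhibited enzyme and -100% = no enzyme or full thiadiazolimine inhibition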)
Outline: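 PKM2, human, >95% pure, 0.1 nM; PEP 0.5 mM (Km), ADP 0.1 mM; 50 mM imidazole pH 7.2, 50 mM KCl, 0.01% Tween 20, 0.05% BSA; 1 h RT; luciferase luminescence readout.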

[20] = molecular target: alpha-glucosidase (Oryza sativa, rice) (UniProt Q653V4); assay: Counterscreen for Glucocerebrosidase Inhibitors: qHTS Assay for Rice alpha-Glucosidase at pH 5.0 (AID 997);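 note: 0% = full activity with enzyme and -100% = basal without enzyme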
Outline: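 Endpoint fluorogenic assay at pH 5.0: compounds (0.7 nM to 77 uM) titrated against 4 nM rice enzyme and 400 uM 4-MU-alpha-glucoside for 20 min at room temperature; NaOH/glycine stop, read ex 365/em 440 nm, Hill-fitted AC50.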

[21] = qHTS Assay for Lipid Storage Modulators (AID 1519; calls by dose curve); conditions: Drosophila S3 cells, BODIPY lipid droplet/cell ratio, laser cytometry, cells loaded with oleic acid
Outline: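 Cells seeded at 5,000 per well were treated with compounds over a concentration series and loaded with oleic acid (400 uM, as added). Lipid droplet fluorescence (488 nm excitation, 500-530 nm channel) was read by laser-scanning cytometry and normalized to 20 uM Triacsin C.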

[22] = molecular target: DNA dC->dU-editing enzyme APOBEC-3G (Homo sapiens) (UniProt Q9HC16); assay: qHTS for inhibitors of Vif-A3G interactions: Validation (AID 588379); note: 0% is about no effect
Outline: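 Yellow fluorescence (Ex 488, Em 500-530) of Vif-coexpressing HeLa A3G-eYFP cells, scanned by Acumen cytometer, reports blocked A3G degradation. Cells plated at 700/well overnight at 37 deg C before compound addition, then a further overnight compound incubation at 37 deg C.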

[23] = Stat Signaling Pathway (AID 446; active = well fitted curve in either direction with a large enough effect, not every such curve was filed as active); conditions: ME-180 (cervical carcinoma) SIE beta-lactamase reporter, IL-6 stimulated, 5 h
Outline: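 Emission at 460 and 530 nm (excitation 405 nm) reports SIE-controlled beta-lactamase in ME-180 cells. Cells received compound with 40 pM IL-6 for 5 hrs at 37 C; data scaled between 300 pM IL-6 and 125 nM JAK-inhibitor controls.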

[24] = molecular target: Alpha-galactosidase A (Homo sapiens) (UniProt P06280); assay: Counterscreen for Glucocerebrosidase Inhibitors: qHTS Assay for Human alpha-Galactosidase at pH 4.5 (AID 992); note: 0% is about no effect
Outline: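 Fluorogenic 4-MU alpha-D-galactoside (80 uM) hydrolysis, 2 nM enzyme, pH 4.5 citrate buffer + 0.005% Tween-20; 20 min RT; NaOH/glycine pH 10 stop; Ex365/Em440. Compounds titrated 0.7 nM–77 uM; Hill-equation AC50.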

[25] = molecular target: Ubiquitin carboxyl-terminal hydrolase 1 (Homo sapiens) (UniProt O94782); assay: Inhibitors of USP1/UAF1: Pilot qHTS (AID 504865);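 note: rhodamine fluorescence freed from ubiquitin-rhodamine substrate followed over time; top concentration of the series differs between compounds; % is set by controls: 0 for no effect and ±100 for the full control effect; nearly all actives have a fitted effect of over 35% in size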
Outline: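 1nM USP1/UAF1 + cpd, 15 min RT; start w/ Ub-Rho 150nM final; kinetic FL 480/540 nm, 6 reads q60 s. Buffer 50mM HEPES pH 7.8, 0.5mM EDTA, 1mM TCEP, 0.01% Tween-20, 0.1 mg/ml BSA.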

[26] = measured here: cell count channel max response
[27] = measured here: lipid channel max response

Muscarinic acetylcholine receptor M1 (Rattus norvegicus), sequence (P08482 whole entry, looked up): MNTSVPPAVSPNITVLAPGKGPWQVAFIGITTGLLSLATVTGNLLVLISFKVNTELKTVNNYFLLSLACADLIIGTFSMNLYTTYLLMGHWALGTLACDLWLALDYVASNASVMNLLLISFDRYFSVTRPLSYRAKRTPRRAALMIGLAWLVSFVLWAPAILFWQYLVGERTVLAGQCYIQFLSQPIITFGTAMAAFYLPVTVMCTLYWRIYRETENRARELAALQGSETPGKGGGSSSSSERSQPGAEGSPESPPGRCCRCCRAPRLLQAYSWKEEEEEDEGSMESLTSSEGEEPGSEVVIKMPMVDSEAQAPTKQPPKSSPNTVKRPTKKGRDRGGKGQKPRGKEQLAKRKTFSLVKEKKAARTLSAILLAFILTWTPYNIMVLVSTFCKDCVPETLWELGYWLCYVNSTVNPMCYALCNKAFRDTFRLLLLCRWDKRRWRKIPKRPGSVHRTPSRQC
Glucocorticoid receptor (Homo sapiens), sequence (P04150 whole entry, looked up, the tested form may be a part): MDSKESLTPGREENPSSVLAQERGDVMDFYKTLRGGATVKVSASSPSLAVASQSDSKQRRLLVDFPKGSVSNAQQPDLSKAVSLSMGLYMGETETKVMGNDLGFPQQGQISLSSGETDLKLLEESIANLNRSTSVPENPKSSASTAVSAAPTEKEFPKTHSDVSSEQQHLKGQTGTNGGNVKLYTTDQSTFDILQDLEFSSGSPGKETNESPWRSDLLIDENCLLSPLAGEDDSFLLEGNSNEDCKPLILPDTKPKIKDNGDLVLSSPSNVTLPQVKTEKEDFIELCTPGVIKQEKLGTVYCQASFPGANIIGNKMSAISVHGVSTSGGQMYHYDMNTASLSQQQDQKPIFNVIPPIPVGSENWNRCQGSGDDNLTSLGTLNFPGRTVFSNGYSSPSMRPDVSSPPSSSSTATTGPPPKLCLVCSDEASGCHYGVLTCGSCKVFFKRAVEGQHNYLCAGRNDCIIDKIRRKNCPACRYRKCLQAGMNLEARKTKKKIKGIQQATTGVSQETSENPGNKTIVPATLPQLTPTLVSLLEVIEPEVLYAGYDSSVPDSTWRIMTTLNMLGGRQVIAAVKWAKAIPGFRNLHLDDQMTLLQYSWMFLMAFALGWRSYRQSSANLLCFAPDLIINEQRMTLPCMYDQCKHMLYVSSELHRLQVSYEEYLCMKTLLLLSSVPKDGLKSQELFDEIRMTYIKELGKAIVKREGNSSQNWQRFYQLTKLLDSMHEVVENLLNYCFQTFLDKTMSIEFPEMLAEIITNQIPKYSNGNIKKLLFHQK
3',5'-cyclic-AMP phosphodiesterase 4B (Homo sapiens), sequence (Q07343 whole entry, looked up): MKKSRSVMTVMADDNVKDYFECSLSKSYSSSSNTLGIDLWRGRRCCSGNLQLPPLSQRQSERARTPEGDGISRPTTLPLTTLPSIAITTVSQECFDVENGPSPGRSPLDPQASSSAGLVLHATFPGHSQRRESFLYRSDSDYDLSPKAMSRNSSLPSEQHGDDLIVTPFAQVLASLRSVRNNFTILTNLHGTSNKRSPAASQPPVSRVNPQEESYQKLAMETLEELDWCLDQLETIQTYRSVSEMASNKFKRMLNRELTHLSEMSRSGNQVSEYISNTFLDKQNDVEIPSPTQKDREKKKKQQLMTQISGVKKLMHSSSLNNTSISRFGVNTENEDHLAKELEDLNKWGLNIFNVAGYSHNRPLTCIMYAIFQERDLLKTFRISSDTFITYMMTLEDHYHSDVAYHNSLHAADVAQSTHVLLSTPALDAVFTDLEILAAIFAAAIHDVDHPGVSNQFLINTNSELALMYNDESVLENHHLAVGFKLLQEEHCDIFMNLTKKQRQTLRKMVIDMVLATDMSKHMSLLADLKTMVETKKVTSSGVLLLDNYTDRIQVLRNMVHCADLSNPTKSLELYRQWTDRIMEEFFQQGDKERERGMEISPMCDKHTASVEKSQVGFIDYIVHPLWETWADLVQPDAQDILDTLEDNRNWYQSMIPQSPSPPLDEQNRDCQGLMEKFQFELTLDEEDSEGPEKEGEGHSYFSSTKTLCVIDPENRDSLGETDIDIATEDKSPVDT
Cytochrome P450 1A2 (Homo sapiens), sequence (P05177 whole entry, looked up): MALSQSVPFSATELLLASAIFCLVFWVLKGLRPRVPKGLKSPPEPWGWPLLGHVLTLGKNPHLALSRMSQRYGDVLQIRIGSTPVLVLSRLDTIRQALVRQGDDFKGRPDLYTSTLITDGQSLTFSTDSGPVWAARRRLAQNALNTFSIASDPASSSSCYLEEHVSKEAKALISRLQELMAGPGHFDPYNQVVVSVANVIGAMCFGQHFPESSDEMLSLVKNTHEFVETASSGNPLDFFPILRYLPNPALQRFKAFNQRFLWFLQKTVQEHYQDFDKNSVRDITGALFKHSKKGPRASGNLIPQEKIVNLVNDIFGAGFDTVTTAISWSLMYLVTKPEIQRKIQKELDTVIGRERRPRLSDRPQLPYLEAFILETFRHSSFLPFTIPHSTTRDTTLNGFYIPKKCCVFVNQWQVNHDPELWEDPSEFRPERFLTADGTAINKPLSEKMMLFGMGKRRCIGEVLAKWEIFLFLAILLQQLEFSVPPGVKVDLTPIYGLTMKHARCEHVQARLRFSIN
Cytochrome P450 2C19 (Homo sapiens), sequence (P33261 whole entry, looked up): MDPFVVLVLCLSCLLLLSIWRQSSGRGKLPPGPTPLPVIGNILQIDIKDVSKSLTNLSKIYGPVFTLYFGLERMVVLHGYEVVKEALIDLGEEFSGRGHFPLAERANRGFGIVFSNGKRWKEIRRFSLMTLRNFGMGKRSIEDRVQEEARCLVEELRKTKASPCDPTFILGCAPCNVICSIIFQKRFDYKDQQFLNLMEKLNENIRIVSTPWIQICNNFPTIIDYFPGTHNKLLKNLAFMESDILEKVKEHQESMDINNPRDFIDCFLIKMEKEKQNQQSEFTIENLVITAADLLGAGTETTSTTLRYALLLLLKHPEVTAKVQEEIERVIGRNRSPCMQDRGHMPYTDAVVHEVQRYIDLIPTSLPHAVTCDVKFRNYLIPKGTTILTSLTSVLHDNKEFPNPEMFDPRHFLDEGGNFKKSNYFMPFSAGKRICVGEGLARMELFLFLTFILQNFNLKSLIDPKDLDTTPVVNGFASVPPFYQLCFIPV
DNA dC->dU-editing enzyme APOBEC-3G (Homo sapiens), sequence (Q9HC16 whole entry, looked up): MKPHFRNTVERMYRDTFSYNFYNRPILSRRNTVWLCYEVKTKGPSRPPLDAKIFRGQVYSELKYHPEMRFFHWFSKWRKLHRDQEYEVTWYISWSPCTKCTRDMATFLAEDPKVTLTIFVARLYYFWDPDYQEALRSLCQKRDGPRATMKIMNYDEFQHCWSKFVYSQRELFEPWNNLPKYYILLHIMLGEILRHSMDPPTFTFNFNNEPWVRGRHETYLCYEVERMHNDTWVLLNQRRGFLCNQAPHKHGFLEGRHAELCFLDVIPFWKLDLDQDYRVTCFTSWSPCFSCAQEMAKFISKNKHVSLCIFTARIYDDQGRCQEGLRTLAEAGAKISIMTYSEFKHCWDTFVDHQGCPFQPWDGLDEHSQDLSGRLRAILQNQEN
Guanine nucleotide-binding protein G(i) subunit alpha-1 (Homo sapiens), sequence (P63096 whole entry, looked up): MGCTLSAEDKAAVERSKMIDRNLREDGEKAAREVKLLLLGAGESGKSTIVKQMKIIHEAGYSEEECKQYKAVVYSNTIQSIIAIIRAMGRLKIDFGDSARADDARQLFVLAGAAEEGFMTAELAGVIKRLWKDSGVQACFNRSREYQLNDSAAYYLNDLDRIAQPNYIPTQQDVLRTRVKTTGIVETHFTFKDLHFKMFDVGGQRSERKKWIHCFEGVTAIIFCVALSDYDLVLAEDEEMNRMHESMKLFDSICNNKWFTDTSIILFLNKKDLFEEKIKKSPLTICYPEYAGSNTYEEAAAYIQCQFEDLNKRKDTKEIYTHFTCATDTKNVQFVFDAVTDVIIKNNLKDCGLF
Pyruvate kinase (Leishmania mexicana), sequence (Q27686 2-499 E452W): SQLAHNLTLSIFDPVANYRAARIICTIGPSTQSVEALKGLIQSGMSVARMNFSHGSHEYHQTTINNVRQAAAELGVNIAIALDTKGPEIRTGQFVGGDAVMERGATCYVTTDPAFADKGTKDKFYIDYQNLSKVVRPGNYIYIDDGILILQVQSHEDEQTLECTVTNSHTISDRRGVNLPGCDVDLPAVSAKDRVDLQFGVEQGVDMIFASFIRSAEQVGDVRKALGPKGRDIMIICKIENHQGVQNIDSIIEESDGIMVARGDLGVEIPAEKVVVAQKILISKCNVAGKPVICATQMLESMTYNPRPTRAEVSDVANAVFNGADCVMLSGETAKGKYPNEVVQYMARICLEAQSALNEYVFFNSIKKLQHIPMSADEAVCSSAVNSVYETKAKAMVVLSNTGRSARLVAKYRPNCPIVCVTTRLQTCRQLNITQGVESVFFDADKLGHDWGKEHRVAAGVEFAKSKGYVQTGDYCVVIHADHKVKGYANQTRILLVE
Cytochrome P450 2D6 (Homo sapiens), sequence (P10635 whole entry, looked up): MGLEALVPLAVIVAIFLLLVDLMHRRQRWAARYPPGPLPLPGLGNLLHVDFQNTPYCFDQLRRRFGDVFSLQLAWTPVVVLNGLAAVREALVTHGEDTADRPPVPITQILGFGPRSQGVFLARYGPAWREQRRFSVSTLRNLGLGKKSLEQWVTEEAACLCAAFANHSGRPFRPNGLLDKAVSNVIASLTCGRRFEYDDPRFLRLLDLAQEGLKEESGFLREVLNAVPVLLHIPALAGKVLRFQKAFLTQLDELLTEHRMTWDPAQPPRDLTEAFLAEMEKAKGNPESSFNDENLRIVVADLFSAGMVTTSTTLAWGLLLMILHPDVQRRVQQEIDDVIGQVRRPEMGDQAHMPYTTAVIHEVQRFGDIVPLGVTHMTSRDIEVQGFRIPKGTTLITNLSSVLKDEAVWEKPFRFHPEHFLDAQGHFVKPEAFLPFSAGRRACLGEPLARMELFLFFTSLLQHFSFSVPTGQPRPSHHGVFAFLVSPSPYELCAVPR

CSCC[C@@H](N)C(=O)O
inactive: Potency [1] | Potency [2]

NC[C@](O)(CS(=O)(=O)O)c1ccc(Cl)cc1
11.5%: max response [21, 26]
inactive and 31.6 µM (active): Potency [4]
9.5%: max response [21, 27]
inactive: activity change, negative = inhibition ([3]; at 38 µM (top of the series)) 6.15% | activity change, negative = inhibition [5] -5.4% | Potency [6] > 46 µM | Potency [7] > 46 µM | Potency [8] | Potency [9] | outcome [10] | Potency [11] | Potency [12] | Potency [13] | Potency [14] | Potency [15] | Potency [16] | Potency [17] | Potency [18] | outcome [19] | outcome [20] | activity change, negative = inhibition ([21]; at 57.5 µM (top of the series)) -5.03% | Potency [22] | Potency [1] | Potency [2]

CC(N)=NCCC[C@H](N)C(=O)O
inactive: activity change, negative = inhibition ([3]; at 38 µM (top of the series)) -5.19% | activity change, negative = inhibition [5] 5.13% | activity, negative = inhibition ([23]; at 38 µM (top of the series)) -24.9% | Potency [6] > 46 µM | Potency [7] > 46 µM | Potency [8] | Potency [9] | outcome [10] | Potency [15] | Potency [16] | Potency [17] | Potency [18] | outcome [19] | outcome [24] | outcome [20] | activity change, negative = inhibition ([21]; at 57.5 µM (top of the series)) 4.11% | Potency [25] | Potency [22] | Potency [1] | Potency [2]
-7.21%: max response [21, 26]
-3.8%: max response [21, 27]

CC[N+](C)(CC)CCC[n+]1c(-c2ccccc2)c2cc(N)ccc2c2ccc(N)cc21
-3.68%: max response [21, 27]
active: Potency [4] 12.6 µM | Potency [13] 6.31 µM | Potency [14] 1.58 µM
-4.14%: max response [21, 26]
inactive: activity change, negative = inhibition ([3]; at 17.2 µM (top of the series)) 5.27% | activity, negative = inhibition ([23]; at 17.2 µM (top of the series)) -13.1% | Potency [6] > 20.6 µM | Potency [7] > 20.6 µM | Potency [8] | Potency [9] | Potency [12] | activity change, negative = inhibition ([21]; at 25.7 µM (top of the series)) 0.117% | Potency [1] | Potency [2]
